Assay outcomes from PubChem BioAssay.
This is a sample that favours compounds with a hit; in the whole collection about 3.9% have one here.
MazEF act: activators of E. coli MazEF toxin-antitoxin RNase, primary screen, biochemical, fluorescence, uHTS; FAM/BHQ RNA-DNA oligo cleavage fluorescence, 5 h; 350,000 tested, 0.32% active; activation, % at 20 µM; AID 504720, 2011; Endoribonuclease toxin MazF (Escherichia coli (strain K12)), P0AE70; in the data active means activation above about 50%
BoNT-A LC inh2: BoNT/A light chain protease inhibitors, primary screen, biochemical, flow cytometry, MLPCN library; Botulinum neurotoxin type A light chain protease (Clostridium botulinum A str. ATCC 3502); multiplex microsphere protease substrate cleavage; inhibition, % at 10 µM; 360,000 tested, 0.17% active; further: plate controls were buffer without enzyme for full effect and enzyme alone for no effect
BH1578 lux ind: inducers of Vibrio cholerae quorum light production without autoinducers, primary screen, BH1578 luxS cqsA deficient, single point; V. cholerae BH1578 lux reporter, luminescence, 6 h; activation, % at 18.7 µM; 350,000 tested, 0.16% active; in the data active means activation mostly above about 9.7%, no sharp cut-off; inconclusive means no clear call, values can overlap the other calls; inactive means mostly below about 3.7%
BoNT-F LC inh: BoNT/F light chain protease inhibitors, primary screen, biochemical, flow cytometry, MLPCN library; Botulinum neurotoxin type F light chain protease (Clostridium botulinum); Multiplex microsphere protease cleavage assay; inhibition, % at 10 µM; 360,000 tested, 0.22% active; in the data active means inhibition above about 35%, passing the limit was not always enough; inconclusive means no clear call, values can overlap the other calls; further: plate controls were buffer without enzyme for full effect and enzyme alone for no effect
Bead autofluor: compound fluorescence in toxin protease inhibitor counterscreen; fluorescence intensity (concentration not given with the values); compound autofluorescence counterscreen, microsphere flow cytometry; hits give high values; AID 624483; 360,000 tested, 3.1% active; in the data active means fluorescence intensity above about 16000; inconclusive means no clear call, values can overlap the other calls
Anthrax LF inh2: Bacillus anthracis LF protease inhibitors, primary screen, biochemical, multiplex microsphere, MLPCN library | AID 588501, 2011 | 360,000 tested, 0.12% active | inhibition, % at 10 µM | multiplex microsphere protease cleavage assay; further: plate controls were buffer without enzyme for full effect and enzyme alone for no effect
Target sequence (P15917 whole entry, looked up): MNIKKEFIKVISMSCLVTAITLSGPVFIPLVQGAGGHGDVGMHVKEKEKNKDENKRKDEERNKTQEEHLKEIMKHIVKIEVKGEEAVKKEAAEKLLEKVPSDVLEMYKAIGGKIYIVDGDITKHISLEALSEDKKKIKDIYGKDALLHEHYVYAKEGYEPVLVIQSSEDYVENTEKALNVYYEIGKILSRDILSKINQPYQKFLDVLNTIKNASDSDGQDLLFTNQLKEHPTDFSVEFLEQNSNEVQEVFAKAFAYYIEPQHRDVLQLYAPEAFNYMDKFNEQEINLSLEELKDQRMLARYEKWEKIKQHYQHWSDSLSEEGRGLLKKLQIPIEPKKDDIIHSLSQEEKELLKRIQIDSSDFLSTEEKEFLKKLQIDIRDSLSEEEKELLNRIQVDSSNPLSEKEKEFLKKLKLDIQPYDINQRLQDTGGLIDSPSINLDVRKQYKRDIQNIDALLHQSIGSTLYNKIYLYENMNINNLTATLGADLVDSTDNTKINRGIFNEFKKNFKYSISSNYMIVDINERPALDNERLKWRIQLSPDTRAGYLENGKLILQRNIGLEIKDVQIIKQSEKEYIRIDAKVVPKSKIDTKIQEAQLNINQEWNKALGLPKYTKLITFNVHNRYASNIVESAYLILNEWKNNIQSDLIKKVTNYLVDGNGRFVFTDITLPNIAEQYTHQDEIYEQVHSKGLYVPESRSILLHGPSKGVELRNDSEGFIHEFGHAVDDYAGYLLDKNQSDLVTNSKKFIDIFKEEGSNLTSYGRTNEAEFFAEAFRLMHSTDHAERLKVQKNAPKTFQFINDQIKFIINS
Active calls of the source: *; i = inactive; ? = inconclusive; nt = no result given. Unless noted, no stated cut-off is given here; in the data, active means inhibition above about 30%; inconclusive means no clear call, values can overlap the other calls; inactive means below that.

SMILES	MazEF act	BoNT-A LC inh2	BH1578 lux ind	BoNT-F LC inh	Bead autofluor	Anthrax LF inh2
OC[C@@H]1CN(Cc2cccs2)C[C@H](n2cnc3c(NCc4ccncc4)ncnc32)O1	nt	0	-1	0	4053	-5
CCOC(=O)CNC(=O)Cn1cnc2c(nnn2-c2cccc(Cl)c2)c1=O	9	-2	1	-3	23372*	2
O=C(/C=C/c1ccc(Cl)cc1)NCCc1ccccc1	3	0	i	6	2512	0
CCN1CCc2c(sc(NC(=O)c3ccc(S(=O)(=O)N4CCCCCC4)cc3)c2C(=O)NC)C1	-289	0	-1	14	6150	3
O=c1c(O)c(-c2ccc(O)cc2)oc2cc(O)cc(O)c12	7	1	0	-31	3941	-2
CN1CCS/C1=C/C=C1/SC(=S)N(Cc2ccccc2)C1=O	-22	29	-1	-4	4757	12
NC(=O)c1cc([N+](=O)[O-])ccc1NCc1ccc(N)cc1	-2	0	-1	-10	3882	0
COC(=O)c1ccc2c(=O)n(NC(=O)C(c3ccccc3)c3ccccc3)c(=S)[nH]c2c1	-6	?	0	-2	16293*	2
Cc1cccc(OCC(=O)NCCN2CCOCC2)c1	-7	-2	1	-5	20366*	-2
O=C1C2CC=C(Cl)CC2C(=O)N1CCC[n+]1ccccc1 (centres undefined)	-7	?	-1	2	19255*	-1
Cc1[nH]n(-c2ccccc2)c(=O)c1S(=O)(=O)c1ccccc1	-3	0	i	-1	16181*	-2
COc1ccc(C(CNC(=O)c2cccc(S(=O)(=O)N(C)c3ccccc3)c2)N2CCCC2)cc1 (centres undefined)	-27	9	i	27	59722*	-6
Clc1ccc2nc(SCc3nnc(-c4ccccc4)o3)[nH]c2c1	2	?	i	-4	23021*	1
COc1ccc(NC(=O)C2CCCN2S(=O)(=O)c2ccc(C)cc2)cc1 (centres undefined)	7	-4	0	-2	17367*	0
CC(=O)c1c(C)oc2c1cc(NS(=O)(=O)c1ccc(C(=O)O)cc1)c1ccccc12	79*	4	0	4	3987	4
O=C(NCCCN1CCCC1=O)c1ccc2c(c1)OCO2	-12	?	-2	1	20949*	1
O=C(NC(=S)Nc1ccccc1)C1CCCCC1	2	3	0	3	5009	0
COc1ccc(S(=O)(=O)N2c3ccc(F)cc3CCC2C)cc1 (centres undefined)	-6	-3	0	9	3637	-9
CCn1c(COc2ccccc2)nnc1SCC(=O)Nc1cc(OC)ccc1OC	-2	-3	-1	-3	10919	4
COc1ccc(-c2c(C)c3ccc(O)cc3oc2=O)cc1OC	12	0	0	9	5311	0
COc1ccc(NC(=O)C(NC(=O)c2ccccc2)C(C)C)cc1 (centres undefined)	5	0	0	5	5635	-6
CCn1c(SCC(=O)Nc2nc(C)c(C)s2)nnc1-c1cccnc1	-6	-5	1	-6	17323*	-1
O=C1CCC2c3[nH]c4ccccc4c3CCN12 (centres undefined)	-4	0	i	-7	3503	5
CC(=NNC(=S)Nc1cccc(Cl)c1)c1ccccn1	7	10	nt	63*	4466	41*
COc1cccc(C(C)(O)c2nc(-c3cccc(C#N)c3)cs2)c1 (centres undefined)	nt	0	i	-1	2928	2
SMILES	MazEF act	BoNT-A LC inh2	BH1578 lux ind	BoNT-F LC inh	Bead autofluor	Anthrax LF inh2
CC(=O)c1cccc(-c2ccnc3c2CC(C(=O)Nc2ccccc2)O3)c1 (centres undefined)	nt	-1	-1	4	4591	-6
CCOC(=O)c1c(C)[nH]c(C)c1C(=O)COC(=O)/C=C/c1ccc(Cl)cc1	14	-2	0	-10	2606	-2
CC(C)OC(=O)c1c2c(n3ccccc13)C(=O)c1ccccc1C2=O	175*	79*	i	23	5595	38*
O=C(c1cc2sccc2n1Cc1ccc(F)cc1)N1CCN(c2nc3ccccc3s2)CC1	-8	1	i	4	2786	-2
Cc1cccc(CSCc2ccc(C(=O)NC(C)C)o2)c1	5	3	-1	10	3559	-2
Cc1ccccc1CN(c1ccc(C(N)=O)cc1)S(C)(=O)=O	1	0	-2	-2	16249*	3
CCOC(=O)CC(NC(=O)c1ccco1)c1ccc(C)cc1 (centres undefined)	-2	0	-1	-5	4035	0
O=C(Nc1c2c(nn1-c1ccc([N+](=O)[O-])cc1)CS(=O)(=O)C2)c1ccccc1F	12	-1	0	0	5464	-2
Cc1ccc(C)c(OCCn2cc(/C=C(\C#N)C(=O)NCc3cccs3)c3ccccc32)c1	-6	2	i	3	22488*	-2
Cc1nc2cc3ccccc3cc2n1C	6	0	0	-3	2583	0
CNC(=O)C(=O)Nc1nc(C23CC4CC(CC(C4)C2)C3)cs1	-14	0	0	-10	3660	-2
CC(=O)N1N=C2c3ccccc3CCC2C1c1cccs1 (centres undefined)	8	0	1	4	6489	-6
CCN1C(=O)c2cccc3c(NC(=O)c4ccccc4)ccc1c23	-6	1	nt	-9	3055	3
Cc1ccc(C(=O)N/N=C/C=C/c2ccccc2)cc1	-9	0	6	0	2141	1
NC(CSC(c1ccccc1)(c1ccccc1)c1cccc2ccccc12)C(=O)O (centres undefined)	-13	0	i	6	3719	-7
CC1CCN(S(=O)(=O)c2ccc3c(c2)c(=O)c(C(=O)NC2CCCC2)cn3C)CC1	-1	?	i	-4	20721*	2
O=C(Nc1ccccc1)C1CCCCC1	10	?	i	-1	21764*	-1
CCn1c2ccc(F)cc2c2nc3ccccc3nc21	1	20	-1	4	4724	-3
CS(=O)(=O)N1CCN(C(=O)c2ccc(Br)s2)CC1	-1	1	1	2	20324*	-1
O=C(O)c1ccccc1NCN1C(=O)C2CC=C(Cl)CC2C1=O (centres undefined)	-7	-4	i	-4	24033*	-4
Cc1ccccc1-c1nc(CN2CCC(C(=O)NCCCN3CC(C)CC(C)C3)CC2)c(C)o1 (centres undefined)	7	0	-2	0	22754*	-2
COc1ccc(C2CC(=O)N3C(=C2C#N)SCC3(O)c2ccccc2)cc1 (centres undefined)	-8	3	-1	2	19377*	-4
C[C@@H](C(=O)NCc1ccccc1)N1C(=O)C2CC=CCC2C1=O (some centres undefined)	0	0	25*	-2	2054	-1
